Results reported in PubChem BioAssay (EPA / NIEHS).
The source made the active and inactive calls. The calls were made as follows: active = hit-call score of the fitted dose curve at least 0.9, where 1 is the maximum; inactive = score below 0.9.

Read-out: Epidermal growth factor receptor (EGFR), EGFR (gene 1956)
Experiment: BSK_hDFCGF_EGFR: BioMAP Diversity Plus: hDFCGF Assay for Epidermal growth factor receptor (EGFR) Biomarker Activity (AID 2283057)
Conditions: primary human foreskin fibroblasts; actives raise or lower the signal
Method: BSK_hDFCGF is a cell-based, multiplexed-readout assay that uses foreskin fibroblast, a human skin primary cell, with measurements taken at 24 hours after chemical dosing in a 96-well plate.BSK_hDFCGF_EGFR is an assay component measured in the BSK_hDFCGF assay. It measures EGFR antibody related to regulation of gene expression using ELISA technology.Data from the assay component BSK_hDFCGF_EGFR was analyzed into 1 assay endpoint. This assay endpoint, BSK_hDFCGF_EGFR, was analyzed with bidirectional fitting relative to DMSO as the negative control and baseline of activity. Using a type of binding reporter, gain or loss-of-signal activity can be used to understand changes in the signaling as they relate to the gene EGFR. Furthermore, this assay endpoint can be referred to as a primary readout, because this assay has produced multiple assay endpoints where this one serves a signaling function. To generalize the intended target to other relatable targets, this assay endpoint is annotated to the kinase intended target family, where the subfamily is receptor tyrosine kinase.
The levels of cell surface (or secreted, indicated by the prefix "s") biomarker endpoints were measured by ELISA. Overt cytotoxicity to cells in confluent adherent cultures (all systems other than the BT system) was assessed by measuring total protein levels using sulforhodamine B (SRB) staining in parallel cultures at the time of biomarker measurements, indicated as SRB endpoints. For proliferation assays for adherent cell types, individual cell types are cultured at sub-confluence and relative cell numbers quantified by SRB staining at time points optimized for each system (48 h: 3C and CASM3C systems; 72 h: BT and HDF3CGF systems; 96 h: SAg system). SRB was performed by staining cells with 0.1% SRB after fixation with 10% TCA and reading wells at 560 nm.Viability and proliferation of PBMC (T cells) was quantified by Alamar Blue reduction for the SAg and BT systems. For PBMC viability (referred to as PBMC Cytotoxicity within the assay endpoint names), cells were plated (75,000/well in a 96-well plate) and then chemical samples added for 1 h before addition of activators, SEB and TSST-1 (20 ng/mL final concentration each). Cells were incubated for 90 h. Then, Alamar Blue (20 uL/well) (Invitrogen, Cat DAL1100) was added for 6 h, and the plates were read with a fluorescence microplate reader at 546/580 nm (excitation/emission). For PBMC proliferation, cells were plated and activated as above but incubated for only 16 h prior to addition of Alamar Blue. Plates were read after 6 h.

Q: For Clc1nc(Cl)nc(Nc2ccccc2Cl)n1, which outcome is on record?
A: inactive

Q: How did the AC50 turn out when C=CCOC(=O)C(C)(C)OC(=O)c1cc(-n2c(=O)cc(C(F)(F)F)n(C)c2=O)ccc1Cl was run?
A: 0.98 µM (active)

Q: Which outcome does the source give for N#CN=C1SCCN1Cc1ccc(Cl)nc1 here?
A: inactive

Q: Which outcome does the source give for Cc1nc(N(C)C)nc(OC(=O)N(C)C)c1C here?
A: inactive

Q: With CCCCC(C#N)(Cn1cncn1)c1ccc(Cl)cc1 (stereo not given) as the compound, how does the outcome read?
A: inactive

Q: With CCOc1nc(C(Cl)(Cl)Cl)ns1 as the compound, how does the outcome read?
A: inactive

Q: O=c1n(Cl)c(=O)n(Cl)c(=O)n1Cl was tested. Which outcome did it give?
A: inactive

Q: How did the outcome turn out when CCOP(=O)(OCC)Oc1nc(Cl)c(Cl)cc1Cl was run?
A: inactive

Q: Which outcome does the source give for Cc1ccc(N=CN(C)C=Nc2ccc(C)cc2C)c(C)c1 here?
A: inactive

Q: With OC(c1ccc(Cl)cc1)(c1ccc(Cl)cc1)C(Cl)(Cl)Cl as the compound, how does the outcome read?
A: inactive

Q: For CC(C)Oc1cccc(NC(=O)c2ccccc2C(F)(F)F)c1, which outcome is on record?
A: inactive

Q: How did the outcome turn out when COc1cc(OC)nc(NC(=O)NS(=O)(=O)c2ncccc2OCC(F)(F)F)n1 was run?
A: inactive

Q: For CC1(C)C(C(=O)OC(C#N)c2cccc(Oc3ccccc3)c2)C1(C)C (stereo not given), which outcome is on record?
A: inactive

Q: With COC(=O)c1c(C(F)F)nc(C(F)(F)F)c(C2=NCCS2)c1CC(C)C as the compound, how does the outcome read?
A: inactive

Q: Which AC50 does the source give for CN=C=S here?
A: 5.42 µM (active)

Q: Which outcome does the source give for CCNP(=S)(OC)O/C(C)=C/C(=O)OC(C)C (stereo not given) here?
A: inactive

Q: For CSC(=O)c1c(C(F)F)nc(C(F)(F)F)c(C(=O)SC)c1CC(C)C, which outcome is on record?
A: inactive

Q: How did the outcome turn out when CCCC(=NOCC)C1=C(O)CC(CC(C)SCC)CC1=O (stereo not given) was run?
A: inactive

Q: COCC(=O)N(c1c(C)cccc1C)C(C)C(=O)OC (stereo not given) was tested. Which outcome did it give?
A: inactive

Q: How did the outcome turn out when CC(C)C1(C)N=C(c2ncccc2C(=O)O)NC1=O (stereo not given) was run?
A: inactive

Q: Which outcome does the source give for COC(=O)N(C(=O)N1CO[C@@]2(C(=O)OC)Cc3cc(Cl)ccc3C2=N1)c1ccc(OC(F)(F)F)cc1 here?
A: inactive

Q: With COP(=S)(OC)Oc1ccc([N+](=O)[O-])c(C)c1 as the compound, how does the outcome read?
A: inactive

Q: How did the outcome turn out when CC(C)Nc1nc(Cl)nc(NC(C)C)n1 was run?
A: inactive

Q: For CNC(=O)N(C)c1nnc(C(C)(C)C)s1, which outcome is on record?
A: inactive

Q: Which outcome does the source give for COC(=O)NC(=S)Nc1ccccc1NC(=S)NC(=O)OC here?
A: inactive

Q: For CCOP(=S)(OCC)Oc1nc(Cl)n(C(C)C)n1, which outcome is on record?
A: inactive

Q: How did the outcome turn out when CN/C(=N\[N+](=O)[O-])NCc1cnc(Cl)s1 was run?
A: inactive

Q: Which outcome does the source give for C=C(C)CN(CC)c1c([N+](=O)[O-])cc(C(F)(F)F)cc1[N+](=O)[O-] here?
A: inactive

Q: With N#Cc1c[nH]cc1-c1cccc2c1OC(F)(F)O2 as the compound, how does the outcome read?
A: inactive

Q: For Clc1cccc(C(Cl)(Cl)Cl)n1, which outcome is on record?
A: inactive

Q: How did the outcome turn out when COP(=S)(OC)SCn1nnc2ccccc2c1=O was run?
A: inactive

Q: How did the outcome turn out when CCSC(=O)N1CCCCCC1 was run?
A: inactive

Q: With COC(=O)NS(=O)(=O)c1ccc(N)cc1 as the compound, how does the outcome read?
A: inactive

Q: Which outcome does the source give for Nc1c(Cl)c(Cl)nc(C(=O)O)c1Cl here?
A: inactive

Q: With O=P(O)(O)CCCl as the compound, how does the outcome read?
A: inactive

Q: For CCOC(=O)C(C)OC(=O)c1cc(Oc2ccc(C(F)(F)F)cc2Cl)ccc1[N+](=O)[O-] (stereo not given), which outcome is on record?
A: inactive

Q: For CS(=O)(=O)c1ccc(C(=O)C2C(=O)CCCC2=O)c([N+](=O)[O-])c1, which outcome is on record?
A: inactive

Q: For O=C(Nc1ccccc1-c1ccc(Cl)cc1)c1cccnc1Cl, which outcome is on record?
A: inactive

Q: For CC(C)(C)C(=O)C(Oc1ccc(Cl)cc1)n1cncn1 (stereo not given), which outcome is on record?
A: inactive

Q: How did the outcome turn out when CCNC(=O)NC(=O)C(C#N)=NOC was run?
A: inactive
